Source: PubChem BioAssay (National Center for Advancing Translational Sciences (NCATS))
Pf growth 48h: inhibits P. falciparum growth in the first generation, 48 h; Potency, µM (top dose mostly 28.7 µM), without a hit: at the highest dose activity change, negative = inhibition, actives largely listed as inhibitors; 5.9% of 310,000 active; P. falciparum luciferase growth in erythrocytes, 48 h; AID 504832
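Luciferase-expressing parasites in RBCs, 2% Hct / 0.1% parasitemia final; RPMI 1640 + 0.5% Albumax; 37 C, 5% CO2, one generation; luminescence read-out, lower signal = inhibition.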
Pf growth 96h: inhibits malaria parasite growth, 96 h | AID 504834 | P. falciparum luciferase reporter growth, 96 h | 6.9% of 320,000 active | Potency, µM (highest dose often 28.7 µM), inactives show at the highest dose activity change, negative = inhibition, most hits filed as inhibitors
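Two parasite generations (96 h, 37 C, 5% CO2) of compound exposure in infected erythrocytes (0.05% parasitemia, 2% hematocrit). Luciferase-reporter P. falciparum; decreased luminescence indicates inhibited growth, aimed at apicoplast-acting delayed death.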
AMA1-RON2 inh: disrupts binding of P. falciparum AMA1 to RON2; AlphaScreen AMA1-biotinylated RON2 peptide binding; Potency, µM (doses to about 58.2 µM), for inactives: at the highest dose activity change, negative = inhibition, usual class: inhibitors; 0.2% of 360,000 active;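 note: 0% = vehicle wells and -100% = peptide control; nearly all actives have a fitted effect of over 45% in size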
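AMA1 (3D7) with his tag at 25 nM final met compounds first, then biotinylated RON2 peptide at 25 nM; detection used donor plus acceptor beads, 10 µg/mL apiece, read by AlphaScreen after 30 min at room temperature.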
HCV inhibitor: blocks hepatitis C virus; Huh7.5.1 HCVcc-Cre infection, luciferase reporter, 44 h; Potency, µM (top dose mostly 41.8 µM), inactives show top-dose activity change, negative = inhibition, usual class: inhibitors; 3.4% of 340,000 active; AID 651820
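Infectious HCV cell culture screen: compound-treated cells (1,000/well, pre-plated 4 h) are infected with HCVcc-Cre at roughly 0.5 moi and grown 44 h. Infection is quantified by luciferase signal after 15 min substrate incubation at room temperature.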
* = called active by the depositor; ? = inconclusive; . = not tested or not shown; ! = not confirmed by another sample; [ ] = dose if it differs, or a comment. Hits are enriched below; roughly 11% of the tested compounds scored in any of these assays. Calls come from the whole dose curve; as a rule, active = well fitted curve in the direction sought with a large enough effect; inconclusive = small, poorly fitted or top-dose-only effect, or another doubt; inactive = no such curve, though single readings can be large; an effect the other way counts as inactive or inconclusive. Unless noted, % is set by controls: 0 for no effect and ±100 for the full control effect; potency is the fitted concentration of half-maximal effect.

SMILES	Pf growth 48h	Pf growth 96h	AMA1-RON2 inh	HCV inhibitor
COc1cccc(C(=O)C2CN(C)CC2c2ccc(Cl)cc2)c1 (centres undefined)	?	?	-5%	-1%
CC1CCCN(C(=O)c2cccc(S(=O)(=O)N3CCCC3)c2)C1 (centres undefined)	19%	-3%	4%	8%
COc1nc2ccccc2nc1OC	43%	5%	-2%	4%
Cc1c(OCC(=O)NCCCn2ccnc2)ccc2c3c(c(=O)oc12)CCC3	-11%	?	-2%	-8%
Cc1cc(C(=O)CN2C(=O)C(=O)N(Cc3ccccc3)C2=O)c(C)n1CC1COc2ccccc2O1 (centres undefined)	?	?	-10%	11µM*
O=C(Nc1ccc2oc(-c3ccncc3)nc2c1)c1c(F)c(F)c(F)c(F)c1F	7%	8%	-20%	0%
COc1cccc(/C=N/NC(=O)c2cc(-c3cccn3C)n[nH]2)c1O	?	?	14%	5µM*
C[C@@H]1CN([C@H](C)CO)C(=O)CCCn2nncc2CO[C@H]1CN(C)Cc1cccc2c1OCCCO2	.	.	9%	.
C/C=C/C(=O)N1CC2(CC(c3cccc(NC(=O)COc4ccc(Cl)cc4)c3)=NO2)C[C@@H]1C(N)=O (some centres undefined)	13µM*	5.2µM*	-1%	7%
Oc1ccc(/C=N/N(Cc2ccccc2)c2ccccc2)c(O)c1O	?	?	3%	?
COc1ccc(N2CCN(C(CNC(=O)C(=O)NC3CC3)c3ccco3)CC2)cc1 (centres undefined)	19%	23%	2%	26%
CC1(C(=O)NCCC#N)CCN1C(=O)CC(c1ccccc1)c1ccccc1 (centres undefined)	.	.	-1%	.
CC(NC(=O)COC(=O)c1ccc[nH]c1=O)c1ccccc1 (centres undefined)	.	.	1%	-8%
Cc1cccc(NC(=O)c2ccccc2NC(=O)Cc2ccccc2)c1C	41%	40%	4%	25%
COc1ccc2ncc(S(=O)(=O)c3ccccc3)c(N3CCN(c4ccccc4)CC3)c2c1	7.4µM*	13µM*	-29%	?
CCC(c1nnnn1Cc1ccccc1)N(Cc1ccco1)Cc1cc2cc(OC)ccc2[nH]c1=O (centres undefined)	?	-9%	-6%	-72%
CC(C)C[C@H](NC(=O)c1nc[nH]c1C(=O)NC(c1ccccc1)c1ccccc1)C(=O)OCc1ccccc1	3.7µM*	2.9µM*	103%	?
CC1(C#N)c2ccccc2C(Br)=CN1C(=O)c1ccccc1 (centres undefined)	10µM*	?	5%	6%
CCOC(=O)Cc1nnc(NC(=O)c2ccccc2OCC)s1	-10%	-17%	14%	?
CCCn1c(=O)n(C)c(=O)c2c(SCC(=O)Nc3cc(C)on3)nc(C(C)(C)C)nc21	10µM*	?	-11%	10µM*
CC1CCCN(c2ccc(C(=O)NCc3ccco3)cc2[N+](=O)[O-])C1 (centres undefined)	4.1µM*	?	-27%	?
O=C(Nc1ccncc1)Nc1cccc(C(F)(F)F)c1	?	?	5%	-25%
CN1CCN(C(c2ccc(Br)cc2)c2cc(Cl)c3cccnc3c2O)CC1 (centres undefined)	12µM*	7.4µM*	-58%	7.9µM*
CCCCOC(=O)c1ccccc1C(=O)OCCCC	-19%	-10%	28%	-2%
Cc1cc(F)ccc1NCC(=O)Nc1ccccc1Br	?	?	-7%	13%
SMILES	Pf growth 48h	Pf growth 96h	AMA1-RON2 inh	HCV inhibitor
CCN1C(=O)[C@H]2[C@@H](c3ccc(-c4ccc(F)cc4)cc3)N3CCCC[C@@]3(C(=O)OC)[C@H]2C1=O	9.3µM*	13µM*	-8%	?
CCC(C(=O)NC(C)(C)C)N(Cc1ccc(F)cc1)C(=O)c1snc(C(N)=O)c1N (centres undefined)	-5%	-4%	-9%	-8%
O=C(CNc1ccccc1OC(F)F)N1CCc2ccccc21	327%	1%	4%	-18%
CCOC(=O)c1c(-c2ccc(C)o2)csc1NC(=O)CSc1nnc(C)s1	12µM*	169%	-8%	?
CCOc1ccccc1CNC(=O)C1CCCN(c2nc3ccccc3o2)C1 (centres undefined)	12%	3.7µM*	.	.
O=C1c2ccccc2C(Nc2ccc(Cl)cn2)N1c1ccccn1 (centres undefined)	12µM*	6%	0%	-17%
Cc1cccc(-c2sc(Nc3ccccc3)n[n+]2-c2ccccc2)c1	?	-23%	5%	-4%
CC[C@]12c3[nH]c4ccc(OC)cc4c3CCN1C(=O)C(CC(=O)NCc1cccc(C(F)(F)F)c1)C[C@@H]2C(=O)N1CCN(C(=O)c2ccco2)CC1 (some centres undefined)	.	.	-16%	?
COc1ccc(NS(=O)(=O)c2cccc(C(=O)NNC(=O)c3cc(S(N)(=O)=O)ccc3OC)c2)cc1	16%	-22%	94%	-4%
COc1cccc(NC(=S)N/N=C2/CCCCc3ccccc32)c1	?	?	37%	?
CCCCCCSc1cccc(-c2nc3ccc(Cl)cn3c2NCc2ccccc2)c1	7.4µM*	?	19%	?
Cc1ccccc1Cn1nc(C)c(NC(=O)c2sc3ccccc3c2Cl)c1C	?	?	-12%	32µM*
CCN(CC)CCCn1c2c(c(SCC(=O)Nc3ccc(OC(F)(F)F)cc3)nc1=O)CCC2	?	?	14%	10µM*
Cc1ccc(S(=O)(=O)N2C3CCCCC3O[C@H]2CC(=O)c2cccc3ccccc23)cc1 (some centres undefined)	.	.	-5%	.
Cc1ccc(/C(=N\O)c2oc3c(C)c4oc(=O)cc(C)c4cc3c2C)cc1	?	9.3µM*	-3%	5.6µM*
CSc1ncnc2c1ncn2CCCNCC(c1ccccc1)c1ccccc1	.	.	-3%	.
COc1ccc(NC(=O)C2CC(=O)N(c3ccccc3Cl)C2)c(OC)c1 (centres undefined)	-5%	15%	9%	1%
c1ccc(-c2nc3nonc3nc2-c2ccccc2)cc1	12µM*	20%	?	?
CC(=O)Nc1nc(-c2ccc([N+](=O)[O-])cc2)cs1	24%	-14%	-2%	10%
COc1ccc(C)cc1NS(=O)(=O)c1ccccc1	.	.	5%	-7%
O=C(CSc1ccc(Cl)cc1)N1CCN(c2ncc(C(F)(F)F)cc2Cl)CC1	?	-13%	40%	?
CC(Sc1nnc(-c2cccs2)n1Cc1ccccc1)C(=O)NCc1ccc2c(c1)OCO2 (centres undefined)	.	8.3µM*	-12%	-4%
CN1CCN(c2nc3c(c(=O)[nH]c(=O)n3C)n2Cc2ccc(Cl)cc2)CC1	?	?	6%	6%
Cc1cc(NS(=O)(=O)c2ccc(NC(=O)C(C)Oc3cc(C)c(Cl)c(C)c3)cc2)no1 (centres undefined)	-6%	?	3%	1%
Cc1ccc(N2C(=O)C(Cl)=C(N3CCN(C)CC3)C2=O)c(C)c1	?	2.6µM*	-4%	14%
CCCN(CCc1cccs1)[C@H]1CCc2c(O)cccc2C1	6.7µM*	1.5µM*	.	.
COC(=O)[C@H]1C[C@H](O)CN1S(=O)(=O)c1ccc(Br)cc1F	.	.	0%	-2%
